The text below walks through data of PubChem BioAssay.

Calls of active or inactive are those of the source.

Experiment [1] deals with PRMT1 (protein arginine N-methyltransferase 1). Description: PRMT1 binders on small-molecule microarrays, primary screen, biochemical, small-molecule microarray, 635 nm fluorescence (AID 1088).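 Further: binding of Prmt1 protein to compounds spotted on small-molecule microarray slides.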 As to conditions: small-molecule microarray binding, higher = more signal.
Experiment [2] is described as follows: yeast growth modulation, basal conditions, primary screen, YJM789 clinical isolate, OD600, 24 h (AID 1089).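 Further: growth of clinical yeast isolate S. cerevisiae YJM 789 seeded 1000 cells per well; test concentration not given here.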 The conditions noted are these: S. cerevisiae YJM789 growth, higher = more signal, called active from +8 up or from −8 down.
Experiment [3] is described as follows: fission yeast growth modulation, primary screen, strain 972, OD600, 24 h, no modulator (AID 1090).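 Further: basal condition with compound alone and no growth modifier present; test concentration not given here.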 As to conditions: S. pombe 972 growth, higher = more signal, called active from +8 up or from −8 down.
Experiment [4] is described as follows: S. cerevisiae growth modulation with rapamycin, primary screen, strain BY4716, OD600, 96 h (AID 1091). Further: test concentration not given here. The conditions noted are these: higher = more signal, called active from +8 up or from −8 down.
In experiment [5] the target is Torsin-1A-interacting protein 2 (Homo sapiens) (UniProt Q8NFQ8). Nature of the experiment: LULL1 binders on small-molecule microarray, primary screen, cell lysate, human LULL1 lysate, 635/667 nm fluorescence (AID 1092).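 Further: probe is lysate of COS7 cells overexpressing human LULL1; score merges per-feature 667 nm fluorescence with signal-to-noise.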 The conditions noted are these: hLULL1 lysate binding, 635 nm fluorescence, higher = more signal.
Torsin-1A-interacting protein 2 (Homo sapiens), sequence (Q8NFQ8 whole entry, looked up): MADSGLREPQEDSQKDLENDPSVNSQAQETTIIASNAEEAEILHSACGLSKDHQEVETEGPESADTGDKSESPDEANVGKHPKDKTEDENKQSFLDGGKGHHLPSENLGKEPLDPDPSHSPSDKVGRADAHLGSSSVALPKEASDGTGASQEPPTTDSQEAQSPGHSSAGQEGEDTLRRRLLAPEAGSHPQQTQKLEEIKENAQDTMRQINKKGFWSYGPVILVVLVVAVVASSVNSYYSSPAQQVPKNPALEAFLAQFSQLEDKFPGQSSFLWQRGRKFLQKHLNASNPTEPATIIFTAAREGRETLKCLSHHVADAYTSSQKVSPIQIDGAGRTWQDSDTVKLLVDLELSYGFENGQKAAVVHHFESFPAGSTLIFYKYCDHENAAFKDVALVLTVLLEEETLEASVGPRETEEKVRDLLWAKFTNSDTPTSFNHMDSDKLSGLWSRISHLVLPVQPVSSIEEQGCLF
Experiment [6] is described as follows: E. coli growth modulation, two-sided OD650, primary screen, E. coli filamentation project, strain DRC41, 24 h (AID 1093).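 Further: MC1000 strain lacking acrAB efflux and sulA so SOS filamentation is blocked; test concentration not given here.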 As to conditions: OD650, 24 h, higher = more signal, called active from +8 up or from −8 down.
A short description of experiment [7]: small-molecule microarray binders of probe aLefty2, primary screen, biochemical, biotinylated probe, 635/667 nm fluorescence (AID 1094).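 Further: score merges spot fluorescence near 667 nm with spot signal-to-noise ratio.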 The conditions noted are these: higher = more signal.
Experiment [8] deals with Noggin (protein binding on small-molecule microarray). Nature of the experiment: Noggin binders on small-molecule microarray, primary screen, biochemical, 635/667 nm fluorescence (AID 1095).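 Further: score merges 667 nm feature fluorescence with signal to noise over triplicate slides.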 The conditions noted are these: 635 nm fluorescence, higher = more signal.
Experiment [9] deals with Neurogenic locus notch homolog protein 3 (Homo sapiens) (UniProt Q9UM47). Description: NOTCH3 binders on small-molecule microarray, primary screen, biochemical, 635/667 nm fluorescence (AID 1096). As to conditions: NOTCH3 binding, 635 nm fluorescence, higher = more signal.
Neurogenic locus notch homolog protein 3 (Homo sapiens), sequence (Q9UM47 whole entry, looked up): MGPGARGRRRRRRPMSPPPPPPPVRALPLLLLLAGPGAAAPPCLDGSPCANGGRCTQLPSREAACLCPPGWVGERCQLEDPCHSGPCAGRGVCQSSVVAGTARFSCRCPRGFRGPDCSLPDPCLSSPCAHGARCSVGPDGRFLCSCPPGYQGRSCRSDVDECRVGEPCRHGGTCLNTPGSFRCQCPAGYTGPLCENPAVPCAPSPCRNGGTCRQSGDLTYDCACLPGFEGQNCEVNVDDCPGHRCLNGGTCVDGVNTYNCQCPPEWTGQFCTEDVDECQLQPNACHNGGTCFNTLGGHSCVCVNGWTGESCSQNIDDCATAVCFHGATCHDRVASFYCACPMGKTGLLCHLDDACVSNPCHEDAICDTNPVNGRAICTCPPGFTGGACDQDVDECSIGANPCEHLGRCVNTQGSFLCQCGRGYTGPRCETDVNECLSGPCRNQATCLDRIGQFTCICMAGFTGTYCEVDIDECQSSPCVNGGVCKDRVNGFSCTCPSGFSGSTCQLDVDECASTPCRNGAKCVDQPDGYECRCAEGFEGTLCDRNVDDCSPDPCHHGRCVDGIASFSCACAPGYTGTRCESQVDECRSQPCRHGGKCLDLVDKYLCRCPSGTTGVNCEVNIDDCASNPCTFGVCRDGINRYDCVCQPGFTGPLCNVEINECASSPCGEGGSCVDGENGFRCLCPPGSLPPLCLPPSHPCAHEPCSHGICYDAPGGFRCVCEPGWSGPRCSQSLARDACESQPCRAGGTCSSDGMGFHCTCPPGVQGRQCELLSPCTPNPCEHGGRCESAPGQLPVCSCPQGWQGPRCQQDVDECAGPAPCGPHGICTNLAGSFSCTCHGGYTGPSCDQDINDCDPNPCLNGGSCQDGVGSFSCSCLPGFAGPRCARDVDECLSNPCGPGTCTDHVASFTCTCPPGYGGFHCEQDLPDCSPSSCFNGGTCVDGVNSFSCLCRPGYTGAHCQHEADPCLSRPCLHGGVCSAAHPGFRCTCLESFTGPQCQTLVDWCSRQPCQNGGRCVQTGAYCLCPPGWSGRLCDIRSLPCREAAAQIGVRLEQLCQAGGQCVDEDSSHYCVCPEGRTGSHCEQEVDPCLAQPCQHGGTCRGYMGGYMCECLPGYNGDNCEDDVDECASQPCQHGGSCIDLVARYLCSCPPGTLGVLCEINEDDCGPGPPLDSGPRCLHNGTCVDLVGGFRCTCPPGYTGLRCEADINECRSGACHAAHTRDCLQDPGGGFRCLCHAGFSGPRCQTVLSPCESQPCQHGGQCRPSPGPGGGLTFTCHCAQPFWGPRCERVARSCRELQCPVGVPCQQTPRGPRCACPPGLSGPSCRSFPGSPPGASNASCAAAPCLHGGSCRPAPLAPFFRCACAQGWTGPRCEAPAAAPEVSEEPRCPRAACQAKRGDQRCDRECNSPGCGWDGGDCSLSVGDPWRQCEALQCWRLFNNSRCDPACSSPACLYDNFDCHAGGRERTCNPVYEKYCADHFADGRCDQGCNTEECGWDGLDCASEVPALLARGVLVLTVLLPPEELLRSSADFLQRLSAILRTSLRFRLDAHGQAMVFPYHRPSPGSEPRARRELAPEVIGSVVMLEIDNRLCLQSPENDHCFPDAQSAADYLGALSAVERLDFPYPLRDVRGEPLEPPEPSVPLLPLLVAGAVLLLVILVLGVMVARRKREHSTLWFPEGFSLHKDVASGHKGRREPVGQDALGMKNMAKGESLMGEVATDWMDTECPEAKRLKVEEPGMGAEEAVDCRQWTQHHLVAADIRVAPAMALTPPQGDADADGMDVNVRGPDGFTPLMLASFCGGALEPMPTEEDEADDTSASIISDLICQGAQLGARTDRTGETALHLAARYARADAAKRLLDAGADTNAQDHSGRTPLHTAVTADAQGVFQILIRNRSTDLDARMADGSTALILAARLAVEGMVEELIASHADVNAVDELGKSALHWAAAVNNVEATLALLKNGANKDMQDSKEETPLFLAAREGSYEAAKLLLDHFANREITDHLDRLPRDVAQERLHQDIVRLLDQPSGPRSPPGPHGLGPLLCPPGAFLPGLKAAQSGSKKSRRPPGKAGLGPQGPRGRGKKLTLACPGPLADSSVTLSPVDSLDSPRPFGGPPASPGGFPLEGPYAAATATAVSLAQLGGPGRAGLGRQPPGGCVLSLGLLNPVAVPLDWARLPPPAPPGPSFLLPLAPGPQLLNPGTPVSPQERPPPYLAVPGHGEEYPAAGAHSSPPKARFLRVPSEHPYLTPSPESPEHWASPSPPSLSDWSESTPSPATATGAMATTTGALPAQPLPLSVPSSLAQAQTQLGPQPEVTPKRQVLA
Experiment [10] can be described thus: small-molecule microarray binders of probe aEGFR, primary screen, biochemical, biotinylated probe, 635/667 nm fluorescence (AID 1097).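 Further: probe is a biotinylated anti-EGFR antibody binding compounds printed on slides; score combines fluorescence near 667 nm and signal to noise of each spot.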 As to conditions: higher = more signal.
Experiment [11] concerns Plasmodium falciparum Sir2 (PF13_0152, Sir2A). Nature of the experiment: pfSir2 binders on small-molecule microarrays, primary screen, biochemical, small-molecule microarray, 635 nm fluorescence (AID 1098).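 Further: score merges spot fluorescence intensity with its signal-to-noise ratio.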 The conditions noted are these: small-molecule microarray binding, fluorescence 635 nm; higher = more signal.
The nature of experiment [12]: small-molecule microarray binders of probe aDKK1, primary screen, biochemical, biotinylated probe, 635/667 nm fluorescence (AID 1099).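 Further: score merges 667nm spot fluorescence with signal to noise across triplicate slides; reference of the scale not given here.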 The conditions noted are these: higher = more signal.
A short description of experiment [13]: small-molecule microarray binders of probe aCHRDL2, primary screen, biochemical, biotinylated probe, 635/667 nm fluorescence (AID 1100). The conditions noted are these: higher = more signal.
The nature of experiment [14]: splicing luciferase reporter signal modulators, primary screen, spliceosome inhibition project, cell-based, HEK293, splice +/- reporter (AID 1101).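 Further: HEK293 cells carrying a splicing-competent luciferase reporter gene; test concentration not given here.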 The conditions noted are these: luminescence, 24 h, higher = more signal, called active from +8 up or from −8 down.
The target in experiment [15] is Fibroblast growth factor 10 (Homo sapiens) (UniProt O15520). Description: FGF10 binders on small-molecule microarrays, primary screen, biochemical, small-molecule microarray, 635 nm fluorescence (AID 1102). As to conditions: FGF10 binding, fluorescence 635 nm, higher = more signal.
Fibroblast growth factor 10 (Homo sapiens), sequence (O15520 whole entry, looked up): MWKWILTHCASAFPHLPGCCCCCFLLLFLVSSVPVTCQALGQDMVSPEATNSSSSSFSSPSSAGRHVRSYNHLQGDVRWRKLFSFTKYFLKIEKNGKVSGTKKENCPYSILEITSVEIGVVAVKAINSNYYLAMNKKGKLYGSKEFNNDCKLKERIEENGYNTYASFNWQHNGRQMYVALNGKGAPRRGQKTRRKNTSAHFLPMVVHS
Experiment [16] deals with glycogen synthase kinase-3 (GSK3A per assay name; protocol says GSK3B). Description: GSK3 binders on small-molecule microarrays, primary screen, biochemical, small-molecule microarray, 635 nm fluorescence, GSK3A (AID 1103). Further: the record names both GSK3A and GSK3B. As to conditions: small-molecule microarray binding, fluorescence 635 nm; higher = more signal.
In experiment [17] the target is Epidermal growth factor receptor (Homo sapiens) (UniProt P00533). Nature of the experiment: EGFR binders on small-molecule microarrays, primary screen, biochemical, small-molecule microarray, 635 nm fluorescence (AID 1104).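 Further: score merges 667 nm emission intensity with spot signal to noise over triplicate slides.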 The conditions noted are these: EGFR binding, higher = more signal.
Epidermal growth factor receptor (Homo sapiens), sequence (P00533 whole entry, looked up): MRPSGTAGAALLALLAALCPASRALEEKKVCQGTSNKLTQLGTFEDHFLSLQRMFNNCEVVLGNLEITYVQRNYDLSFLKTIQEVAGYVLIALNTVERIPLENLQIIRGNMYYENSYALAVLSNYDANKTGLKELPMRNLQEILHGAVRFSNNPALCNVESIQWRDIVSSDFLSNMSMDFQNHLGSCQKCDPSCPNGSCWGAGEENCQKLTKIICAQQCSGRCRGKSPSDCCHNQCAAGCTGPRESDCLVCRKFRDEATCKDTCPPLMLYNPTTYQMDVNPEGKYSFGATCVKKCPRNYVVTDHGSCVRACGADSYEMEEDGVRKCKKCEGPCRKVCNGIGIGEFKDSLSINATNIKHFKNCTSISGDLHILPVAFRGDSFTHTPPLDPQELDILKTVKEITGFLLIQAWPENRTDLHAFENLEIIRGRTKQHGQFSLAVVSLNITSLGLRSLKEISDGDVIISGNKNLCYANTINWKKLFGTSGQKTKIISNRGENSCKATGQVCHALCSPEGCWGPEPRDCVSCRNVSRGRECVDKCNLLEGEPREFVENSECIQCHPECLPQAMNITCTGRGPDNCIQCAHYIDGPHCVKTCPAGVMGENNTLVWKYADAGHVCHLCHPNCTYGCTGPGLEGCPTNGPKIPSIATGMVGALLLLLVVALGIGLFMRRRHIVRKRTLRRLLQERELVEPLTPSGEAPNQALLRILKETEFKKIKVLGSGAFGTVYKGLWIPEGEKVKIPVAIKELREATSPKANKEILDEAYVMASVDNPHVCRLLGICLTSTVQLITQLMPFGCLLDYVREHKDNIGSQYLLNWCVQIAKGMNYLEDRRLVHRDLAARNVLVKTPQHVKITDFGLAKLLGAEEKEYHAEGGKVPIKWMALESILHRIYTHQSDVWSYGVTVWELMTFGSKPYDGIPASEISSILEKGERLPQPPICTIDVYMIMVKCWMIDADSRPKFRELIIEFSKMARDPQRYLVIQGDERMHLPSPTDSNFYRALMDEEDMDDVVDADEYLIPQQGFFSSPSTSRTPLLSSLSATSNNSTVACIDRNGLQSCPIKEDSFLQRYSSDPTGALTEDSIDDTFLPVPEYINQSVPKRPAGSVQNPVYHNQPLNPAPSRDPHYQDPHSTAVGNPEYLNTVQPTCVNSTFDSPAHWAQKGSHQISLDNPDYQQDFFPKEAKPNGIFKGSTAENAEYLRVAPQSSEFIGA
In experiment [18] the target is Follistatin-related protein 3 (Homo sapiens) (UniProt O95633). Nature of the experiment: FSTL3 binders on small-molecule microarrays, primary screen, biochemical, small-molecule microarray, 635 nm fluorescence (AID 1105).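 Further: score merges emission near 667 nm and signal to noise per printed spot across three slides.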 As to conditions: FSTL3 binding, higher = more signal.
Follistatin-related protein 3 (Homo sapiens), sequence (O95633 whole entry, looked up): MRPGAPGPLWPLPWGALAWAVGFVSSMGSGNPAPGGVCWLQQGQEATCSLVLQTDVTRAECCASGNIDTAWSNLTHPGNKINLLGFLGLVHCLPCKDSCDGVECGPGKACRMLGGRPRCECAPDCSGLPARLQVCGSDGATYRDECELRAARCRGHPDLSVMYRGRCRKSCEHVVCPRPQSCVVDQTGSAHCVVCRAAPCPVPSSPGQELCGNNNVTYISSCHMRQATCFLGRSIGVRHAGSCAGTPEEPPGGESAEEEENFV
The target in experiment [19] is Dickkopf-related protein 1 (Homo sapiens) (UniProt O94907). Description: DKK1 binders on small-molecule microarrays, primary screen, biochemical, small-molecule microarray, 635 nm fluorescence scan (AID 1106).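 Further: score merges emission near 667 nm with signal to noise over three replicate slides.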 The conditions noted are these: DKK1 binding, higher = more signal.
Dickkopf-related protein 1 (Homo sapiens), sequence (O94907 whole entry, looked up): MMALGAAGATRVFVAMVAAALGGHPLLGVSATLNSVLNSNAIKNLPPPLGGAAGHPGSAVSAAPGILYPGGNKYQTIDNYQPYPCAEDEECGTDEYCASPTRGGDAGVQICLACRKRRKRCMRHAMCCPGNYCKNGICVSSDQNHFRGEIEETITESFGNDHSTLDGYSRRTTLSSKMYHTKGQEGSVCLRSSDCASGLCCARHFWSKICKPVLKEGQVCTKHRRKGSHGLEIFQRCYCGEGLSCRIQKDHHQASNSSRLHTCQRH
Experiment [20] deals with Inhibin beta A chain (activin A). Nature of the experiment: INHBA (activin A) binders on microarrays, primary screen, biochemical, small-molecule microarray, 635 nm fluorescence scan (AID 1107).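 Further: mouse activin A protein probed at 4.33 µg/mL on printed slides; score merges bound-protein fluorescence near 667 nm with spot signal-to-noise.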 As to conditions: small-molecule microarray binding, higher = more signal.

Regarding `COc1ccc(COC(=O)NN=C2C[C@@H](O)[C@@H](O)[C@@H]3[C@@H]4C(=O)N(C5CCCCC5)C(=O)[C@@H]4CC[C@H]23)cc1`, the composite z-score in experiment [1] is -0.416; in experiment [5], 0.271; in experiment [7], 0.432; in experiment [8] it was -0.752; in [9], -1.19; in experiment [10], -0.242. Further, the composite z-score in experiment [11] was -0.378; in experiment [12] it was 1.07; in [13] it was 1.47; in experiment [15], -0.485; in experiment [16], -0.784; in [17] it was -0.575. The values for the composite z-score in experiment [18], in experiment [19] and in experiment [20] were -0.558, -1.45 and 0.699, respectively. Moreover, the z-score in experiment [2] is 0.494 (inactive); in experiment [3], 0.586 (inactive); in experiment [4], 0.818 (inactive); in experiment [6] it was -0.277 (inactive); in [14], 1.3 (inactive).
For `COC(=O)CC=C[C@@H](C)[C@@H](C=NO[C@H](C)c1cn([C@H](CO)Cc2ccccc2)nn1)NS(=O)(=O)c1ccc(C)cc1`, the composite z-score was 0.915 in [1]; 0.786 in [5]; -0.0407 in [7]; 0.857 in experiment [8]; -0.0329 in experiment [9]; 0.168 in [10]. In addition, the composite z-score in experiment [11] is 0.182; in experiment [12], 0.0644; in experiment [13], -0.0281; in experiment [15], 0.532; in experiment [16], 0.0796; in experiment [17], 0.264. Further, the composite z-score in experiment [18] is 0.226; in experiment [19], 0.0568; in [20], -0.119. Besides, the z-score in experiment [2] is -0.798 (inactive); in [3] it was 0.359 (inactive); in [4] it was -0.824 (inactive); in experiment [6], -0.297 (inactive); in experiment [14], 0.0956 (inactive).
For `O=C1CCCC=C1C(CCc1ccccc1)OC(=O)c1ccc(Br)cc1` (stereo not given), the composite z-score in [1] is -0.429; in experiment [5], -0.699; in [7], -0.159; in [8] it was 0.354; in experiment [9], -0.445; in [10] it was -0.12. For the same compound, the composite z-score in experiment [11] is -0.258; in [12], -0.0892; in [13], -0.442; in [15] it was 0.146; in experiment [16], -0.61; in [17] it was 0.362. The figures for the composite z-score in experiment [18], in experiment [19] and in experiment [20] were 0.283, 0.422 and 0.608, respectively. Moreover, the z-score in [2] is -0.596 (inactive); in [3] it was -2.94 (inactive); in [4], -2.46 (inactive); in [6] it was 0.037 (inactive); in experiment [14] it was -0.173 (inactive).
Regarding `CSCC[C@@H]1NC(=O)CC=C[C@@H](C)COC(=O)[C@@H](C)COC1=O`, the composite z-score in experiment [1] is 1.21; in [5] it was 0.0424; in experiment [7] it was -0.103; in [8] it was 0.882; in [9], -0.142; in experiment [10], -0.197. Also, the composite z-score in [11] is -0.0958; in experiment [12] it was -0.417; in experiment [13], -0.816; in experiment [15], -0.0586; in experiment [16], 0.812; in experiment [17], 0.0541. Further, the values for the composite z-score in [18], in [19] and in [20] were -0.149, -0.18 and 0.705, respectively. Further, the z-score was 0.506 (inactive) in [2]; -0.463 (inactive) in experiment [3]; -0.318 (inactive) in experiment [4]; 0.59 (inactive) in experiment [6]; -0.0857 (inactive) in [14].
With `CCC1=NOC(CCC2CC(OC(=O)NCc3cccc4c3OCO4)CC3(CCCC(COC(=O)NCCc4ccccc4OC)O3)O2)C1` (stereo not given), the composite z-score in experiment [1] was 1.26; in experiment [5] it was 2.38; in experiment [7] it was -0.099; in [8], 0.079; in [9] it was 0.53; in experiment [10] it was -0.0424. Also, the composite z-score in [11] is 1.09; in experiment [12] it was -0.16; in experiment [13] it was -0.0595; in experiment [15], 0.709; in experiment [16], 0.391; in [17] it was 0.0007. Also, the values for the composite z-score in experiment [18], in [19] and in experiment [20] were 0.192, 0.859 and 0.312, respectively. The z-score in [2] was -0.873 (inactive); in experiment [3], 0.168 (inactive); in experiment [4] it was 0.327 (inactive); in [6] it was 1.11 (inactive); in experiment [14] it was 0.0991 (inactive).
